Assays:
Experiment in all cases: log2 ratio of Biotin-Ahx-Ub-VS probe labelling (fragment/DMSO); higher = less target engagement (more negative = stronger competition), active = hit call of the paper (q ≤ 0.05, log2 ratio ≤ -1)
Settings in all cases: compound concentration: 200 uM; treatment time: 3 h
USP34 = USP34 (UniProt Q70CQ2)
Procedure, shortened: (§1)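 Global-median-normalised Spectronaut label-free quantities were compared by unpaired t-test, and values are average log2 ratios of fragment over vehicle. Only proteins with ≥2 unique peptides were used. HEK293T lysate (495 µg per sample) was treated in triplicate with fragment at 200 µM or vehicle for 3 h and then with Biotin-Ahx-Ub-VS at 0.5 µM final for 1 h. Labelled DUBs were then NeutrAvidin-enriched, digested with LysC and trypsin, and run by diaPASEF LC-MS/MS.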

USP36 = target: T1, USP36 (UniProt Q9P275)
T1 sequence (whole entry): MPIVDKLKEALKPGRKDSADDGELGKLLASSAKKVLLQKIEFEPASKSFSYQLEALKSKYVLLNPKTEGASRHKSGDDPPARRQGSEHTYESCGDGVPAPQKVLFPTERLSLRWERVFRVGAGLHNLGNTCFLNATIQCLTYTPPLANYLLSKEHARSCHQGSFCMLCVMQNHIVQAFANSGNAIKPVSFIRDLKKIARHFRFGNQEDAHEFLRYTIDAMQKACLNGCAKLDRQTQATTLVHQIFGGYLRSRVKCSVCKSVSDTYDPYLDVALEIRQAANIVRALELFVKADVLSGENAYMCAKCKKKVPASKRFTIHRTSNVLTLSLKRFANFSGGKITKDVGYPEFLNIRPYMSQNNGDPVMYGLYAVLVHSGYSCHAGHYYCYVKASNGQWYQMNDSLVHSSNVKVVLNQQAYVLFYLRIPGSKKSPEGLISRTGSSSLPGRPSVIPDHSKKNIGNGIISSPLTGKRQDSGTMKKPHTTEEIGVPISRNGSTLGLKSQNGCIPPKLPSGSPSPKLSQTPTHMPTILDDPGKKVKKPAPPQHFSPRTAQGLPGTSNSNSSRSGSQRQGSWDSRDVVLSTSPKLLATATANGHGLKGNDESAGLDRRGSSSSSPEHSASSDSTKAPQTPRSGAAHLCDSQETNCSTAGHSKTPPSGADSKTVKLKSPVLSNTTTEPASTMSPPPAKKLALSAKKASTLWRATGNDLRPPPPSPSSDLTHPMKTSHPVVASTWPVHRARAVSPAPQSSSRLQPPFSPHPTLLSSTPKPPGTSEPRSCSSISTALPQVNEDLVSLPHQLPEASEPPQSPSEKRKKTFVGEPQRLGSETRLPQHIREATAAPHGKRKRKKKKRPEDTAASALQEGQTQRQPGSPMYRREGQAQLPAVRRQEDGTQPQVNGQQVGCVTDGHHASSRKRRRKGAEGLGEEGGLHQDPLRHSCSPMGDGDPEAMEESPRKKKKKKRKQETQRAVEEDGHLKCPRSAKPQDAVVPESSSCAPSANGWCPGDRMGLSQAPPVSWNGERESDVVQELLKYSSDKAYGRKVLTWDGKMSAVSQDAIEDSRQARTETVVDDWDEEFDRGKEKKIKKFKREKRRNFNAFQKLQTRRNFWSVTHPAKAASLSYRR
Procedure, shortened: as §1

USP38 = target: T2, USP38 (UniProt Q8NB14)
T2 sequence (whole entry): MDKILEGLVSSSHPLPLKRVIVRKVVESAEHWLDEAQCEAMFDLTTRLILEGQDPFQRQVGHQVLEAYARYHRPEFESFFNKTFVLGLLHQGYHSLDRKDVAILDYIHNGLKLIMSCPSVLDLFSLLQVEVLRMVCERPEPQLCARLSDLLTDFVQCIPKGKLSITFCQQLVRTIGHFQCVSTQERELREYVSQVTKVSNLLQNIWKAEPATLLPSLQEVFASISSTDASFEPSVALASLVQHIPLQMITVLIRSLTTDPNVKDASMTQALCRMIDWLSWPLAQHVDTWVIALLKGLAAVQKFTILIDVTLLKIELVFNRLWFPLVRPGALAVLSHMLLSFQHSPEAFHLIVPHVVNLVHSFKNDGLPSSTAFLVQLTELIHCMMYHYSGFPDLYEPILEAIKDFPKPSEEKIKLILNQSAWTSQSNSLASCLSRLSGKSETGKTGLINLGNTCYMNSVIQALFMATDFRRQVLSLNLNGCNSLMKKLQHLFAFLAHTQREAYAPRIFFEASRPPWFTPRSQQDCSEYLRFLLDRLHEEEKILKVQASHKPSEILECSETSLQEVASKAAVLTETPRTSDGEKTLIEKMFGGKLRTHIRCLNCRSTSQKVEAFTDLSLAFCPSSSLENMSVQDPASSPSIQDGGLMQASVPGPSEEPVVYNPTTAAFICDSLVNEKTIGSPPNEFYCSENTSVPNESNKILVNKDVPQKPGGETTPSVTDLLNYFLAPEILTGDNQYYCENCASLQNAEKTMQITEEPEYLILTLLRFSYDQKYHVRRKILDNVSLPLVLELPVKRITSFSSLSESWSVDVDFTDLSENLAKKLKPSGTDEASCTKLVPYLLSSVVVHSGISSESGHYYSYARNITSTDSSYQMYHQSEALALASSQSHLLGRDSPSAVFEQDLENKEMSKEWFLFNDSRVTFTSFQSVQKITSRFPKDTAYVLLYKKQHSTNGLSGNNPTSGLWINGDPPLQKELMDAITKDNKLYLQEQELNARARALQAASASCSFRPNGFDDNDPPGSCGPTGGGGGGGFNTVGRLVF
Procedure, shortened: as §1

USP39 = target: T3, USP39 (UniProt Q53GS9)
T3 sequence (whole entry): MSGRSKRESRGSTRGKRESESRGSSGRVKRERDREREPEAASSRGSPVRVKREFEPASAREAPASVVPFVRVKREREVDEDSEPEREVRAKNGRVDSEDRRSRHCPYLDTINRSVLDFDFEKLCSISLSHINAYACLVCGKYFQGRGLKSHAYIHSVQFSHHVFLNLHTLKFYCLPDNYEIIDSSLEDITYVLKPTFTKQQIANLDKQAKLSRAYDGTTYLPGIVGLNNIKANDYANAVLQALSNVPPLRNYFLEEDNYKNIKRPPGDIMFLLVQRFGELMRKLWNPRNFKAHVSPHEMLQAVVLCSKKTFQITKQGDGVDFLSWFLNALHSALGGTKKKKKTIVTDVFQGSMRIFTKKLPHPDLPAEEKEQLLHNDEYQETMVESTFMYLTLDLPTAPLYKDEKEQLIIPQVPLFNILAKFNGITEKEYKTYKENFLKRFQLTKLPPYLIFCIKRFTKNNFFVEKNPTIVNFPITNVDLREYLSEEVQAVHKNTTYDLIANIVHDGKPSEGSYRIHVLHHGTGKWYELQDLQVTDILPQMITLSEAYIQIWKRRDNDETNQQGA
Procedure, shortened: as §1

USP4 = target: T4, USP4 (UniProt Q13107)
T4 sequence (whole entry): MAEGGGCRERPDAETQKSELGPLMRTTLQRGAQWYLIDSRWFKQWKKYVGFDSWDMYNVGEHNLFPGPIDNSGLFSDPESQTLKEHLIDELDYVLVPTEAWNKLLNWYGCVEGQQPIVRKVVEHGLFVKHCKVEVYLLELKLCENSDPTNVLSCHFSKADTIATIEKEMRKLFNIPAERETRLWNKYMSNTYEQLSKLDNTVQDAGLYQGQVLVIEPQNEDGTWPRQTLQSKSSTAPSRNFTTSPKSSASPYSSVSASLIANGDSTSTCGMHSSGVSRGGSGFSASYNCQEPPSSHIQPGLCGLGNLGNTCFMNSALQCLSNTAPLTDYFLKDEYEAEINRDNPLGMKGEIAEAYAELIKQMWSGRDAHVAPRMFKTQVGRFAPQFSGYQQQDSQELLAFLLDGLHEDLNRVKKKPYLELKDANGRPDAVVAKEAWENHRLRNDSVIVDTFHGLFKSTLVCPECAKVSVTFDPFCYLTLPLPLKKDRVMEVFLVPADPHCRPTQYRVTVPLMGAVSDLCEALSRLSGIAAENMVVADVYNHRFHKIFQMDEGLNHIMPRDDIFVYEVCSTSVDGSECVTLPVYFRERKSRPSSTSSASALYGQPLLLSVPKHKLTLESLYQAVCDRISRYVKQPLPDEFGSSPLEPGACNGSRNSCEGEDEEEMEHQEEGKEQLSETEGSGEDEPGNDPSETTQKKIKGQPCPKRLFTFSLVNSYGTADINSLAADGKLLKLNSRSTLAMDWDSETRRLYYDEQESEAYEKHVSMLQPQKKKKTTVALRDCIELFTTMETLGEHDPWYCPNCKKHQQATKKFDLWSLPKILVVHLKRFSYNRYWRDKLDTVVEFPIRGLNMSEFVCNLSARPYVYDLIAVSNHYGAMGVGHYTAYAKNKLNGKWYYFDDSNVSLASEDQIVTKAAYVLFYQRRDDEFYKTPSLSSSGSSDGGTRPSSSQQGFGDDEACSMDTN
Procedure, shortened: as §1

Measured: log2 ratio of Biotin-Ahx-Ub-VS probe labelling

Sequence of USP34 (Q70CQ2 whole entry, the tested form may be a part): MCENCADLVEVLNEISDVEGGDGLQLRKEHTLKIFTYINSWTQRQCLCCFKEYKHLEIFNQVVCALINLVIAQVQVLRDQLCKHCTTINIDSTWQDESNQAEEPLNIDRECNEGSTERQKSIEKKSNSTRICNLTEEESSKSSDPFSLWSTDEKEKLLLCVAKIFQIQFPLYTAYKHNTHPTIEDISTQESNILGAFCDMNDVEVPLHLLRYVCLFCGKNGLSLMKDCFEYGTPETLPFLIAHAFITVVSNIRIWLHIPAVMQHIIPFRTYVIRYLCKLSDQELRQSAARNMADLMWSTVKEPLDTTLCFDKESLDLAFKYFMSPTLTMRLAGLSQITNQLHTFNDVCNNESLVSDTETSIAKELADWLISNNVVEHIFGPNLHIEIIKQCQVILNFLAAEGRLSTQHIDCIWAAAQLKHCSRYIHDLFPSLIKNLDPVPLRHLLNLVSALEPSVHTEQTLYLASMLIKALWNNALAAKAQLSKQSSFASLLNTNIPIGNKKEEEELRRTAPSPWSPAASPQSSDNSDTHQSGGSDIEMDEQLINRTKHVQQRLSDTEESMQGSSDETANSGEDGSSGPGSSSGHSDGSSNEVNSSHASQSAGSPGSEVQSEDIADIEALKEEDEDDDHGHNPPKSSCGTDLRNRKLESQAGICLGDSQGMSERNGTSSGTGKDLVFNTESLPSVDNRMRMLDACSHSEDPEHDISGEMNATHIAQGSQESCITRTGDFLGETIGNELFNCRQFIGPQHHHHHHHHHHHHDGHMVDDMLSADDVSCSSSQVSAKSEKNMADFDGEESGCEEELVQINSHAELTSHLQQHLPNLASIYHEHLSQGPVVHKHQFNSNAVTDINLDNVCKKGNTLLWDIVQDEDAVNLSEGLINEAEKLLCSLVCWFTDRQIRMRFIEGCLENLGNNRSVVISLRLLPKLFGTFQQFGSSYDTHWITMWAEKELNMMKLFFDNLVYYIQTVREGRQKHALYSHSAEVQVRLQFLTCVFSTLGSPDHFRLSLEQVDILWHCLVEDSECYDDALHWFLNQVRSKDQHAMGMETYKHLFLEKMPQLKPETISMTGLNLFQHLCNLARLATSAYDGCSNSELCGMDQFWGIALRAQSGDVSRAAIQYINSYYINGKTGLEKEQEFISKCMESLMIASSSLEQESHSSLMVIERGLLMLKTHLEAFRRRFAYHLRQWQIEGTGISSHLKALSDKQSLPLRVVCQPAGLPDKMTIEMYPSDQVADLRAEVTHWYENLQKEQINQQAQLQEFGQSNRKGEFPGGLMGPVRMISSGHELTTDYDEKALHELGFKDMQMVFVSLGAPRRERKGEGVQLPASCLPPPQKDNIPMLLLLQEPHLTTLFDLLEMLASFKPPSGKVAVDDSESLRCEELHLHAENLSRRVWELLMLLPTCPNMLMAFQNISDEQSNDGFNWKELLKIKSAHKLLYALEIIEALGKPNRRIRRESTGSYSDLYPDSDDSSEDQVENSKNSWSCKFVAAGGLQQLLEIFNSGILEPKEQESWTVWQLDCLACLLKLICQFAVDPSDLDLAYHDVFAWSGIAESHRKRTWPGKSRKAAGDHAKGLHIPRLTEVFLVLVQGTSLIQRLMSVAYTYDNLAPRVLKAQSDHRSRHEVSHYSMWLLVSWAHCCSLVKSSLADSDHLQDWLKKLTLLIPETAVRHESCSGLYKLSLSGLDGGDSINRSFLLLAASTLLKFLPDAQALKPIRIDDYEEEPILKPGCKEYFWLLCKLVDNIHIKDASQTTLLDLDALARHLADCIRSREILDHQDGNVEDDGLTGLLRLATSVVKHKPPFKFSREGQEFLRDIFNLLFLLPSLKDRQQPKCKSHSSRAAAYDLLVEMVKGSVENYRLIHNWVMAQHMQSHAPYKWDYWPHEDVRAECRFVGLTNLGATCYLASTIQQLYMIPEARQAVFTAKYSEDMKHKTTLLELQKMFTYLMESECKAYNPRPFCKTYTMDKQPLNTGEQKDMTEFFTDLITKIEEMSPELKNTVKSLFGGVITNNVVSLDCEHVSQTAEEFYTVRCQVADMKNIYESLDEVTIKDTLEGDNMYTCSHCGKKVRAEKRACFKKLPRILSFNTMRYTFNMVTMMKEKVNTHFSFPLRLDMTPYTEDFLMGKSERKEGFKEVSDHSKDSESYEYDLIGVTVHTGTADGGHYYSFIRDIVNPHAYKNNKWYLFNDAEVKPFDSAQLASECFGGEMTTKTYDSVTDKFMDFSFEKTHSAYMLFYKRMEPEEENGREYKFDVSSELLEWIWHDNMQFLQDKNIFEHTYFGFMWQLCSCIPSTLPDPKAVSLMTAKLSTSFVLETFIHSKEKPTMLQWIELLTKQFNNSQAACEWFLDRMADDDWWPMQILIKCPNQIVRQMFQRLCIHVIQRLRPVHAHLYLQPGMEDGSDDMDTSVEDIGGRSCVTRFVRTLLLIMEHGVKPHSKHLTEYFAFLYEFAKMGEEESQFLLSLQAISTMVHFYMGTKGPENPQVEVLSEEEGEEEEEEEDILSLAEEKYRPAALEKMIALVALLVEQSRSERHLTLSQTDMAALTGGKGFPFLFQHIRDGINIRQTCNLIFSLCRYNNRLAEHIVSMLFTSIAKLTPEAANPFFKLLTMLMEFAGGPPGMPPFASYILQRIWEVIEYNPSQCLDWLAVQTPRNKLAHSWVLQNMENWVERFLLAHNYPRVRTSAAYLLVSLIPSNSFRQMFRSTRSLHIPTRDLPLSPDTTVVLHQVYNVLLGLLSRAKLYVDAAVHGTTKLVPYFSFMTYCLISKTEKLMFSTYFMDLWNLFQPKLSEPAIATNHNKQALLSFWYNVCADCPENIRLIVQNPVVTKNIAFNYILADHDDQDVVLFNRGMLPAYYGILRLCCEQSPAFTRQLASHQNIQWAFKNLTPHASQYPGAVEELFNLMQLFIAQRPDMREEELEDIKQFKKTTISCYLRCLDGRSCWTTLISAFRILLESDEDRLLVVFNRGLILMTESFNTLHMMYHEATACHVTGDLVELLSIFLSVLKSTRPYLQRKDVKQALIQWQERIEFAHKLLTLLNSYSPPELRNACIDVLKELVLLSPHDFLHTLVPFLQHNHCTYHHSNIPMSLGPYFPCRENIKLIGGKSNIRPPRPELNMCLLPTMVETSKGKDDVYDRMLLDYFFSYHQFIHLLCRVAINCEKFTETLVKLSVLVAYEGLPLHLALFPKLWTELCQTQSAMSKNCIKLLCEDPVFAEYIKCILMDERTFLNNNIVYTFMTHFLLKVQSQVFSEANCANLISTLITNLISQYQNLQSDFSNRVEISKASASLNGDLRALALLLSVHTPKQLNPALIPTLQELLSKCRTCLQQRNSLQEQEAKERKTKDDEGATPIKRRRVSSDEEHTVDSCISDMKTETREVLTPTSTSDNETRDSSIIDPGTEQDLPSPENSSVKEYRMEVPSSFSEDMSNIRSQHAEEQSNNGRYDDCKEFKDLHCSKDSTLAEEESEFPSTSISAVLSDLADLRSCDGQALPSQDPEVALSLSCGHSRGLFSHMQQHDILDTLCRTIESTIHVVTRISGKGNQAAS

O=C(CCl)N(Cc1ccsc1)C1CC1
inactive: USP34 -0.211 | USP36 0.266 | USP38 0.00214 | USP39 -0.0741 | USP4 -0.116
